# IL-1B inflam inh – inhibitors of inflammasome signaling (IL-1 beta secretion); hit rate 4.7% among 360,000; activity change, % at 57.5 µM; AID 743279; THP-1 LPS/ATP IL-1B secretion, AlphaLISA, 16 h; active compounds read low; in the data active = activity change below about -50%; inconclusive = mostly about -30% to -49%; note: % is set by controls: 0 for no effect and ±100 for the full control effect
#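 Secreted IL-1B measured by AlphaLISA bead assay after 16 h compound exposure of THP-1 cells; compounds (final up to 57.5 uM) added 1 h before LPS (250 ng/mL) and ATP (1.25 mM) stimulation; lower signal means less secretion.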
# Integrin act MD – integrin-mediated muscular dystrophy alleviation activation; Potency, µM (top dose mostly 38.3 µM), for the others: at the highest dose activation, actives largely listed as activators; alpha7betagal myoblasts, beta-gal FDG fluorescence, 48 h; hit rate 0.064% among 350,000; AID 624291;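 note: potency is the fitted concentration of half-maximal effect; 100% = response of the positive control SU9516; nearly all actives have a fitted effect of over 60% in size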
#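 Alpha7betagal+/- myoblasts (passage 13) were plated 16-24 hr, then exposed to compounds (1:260 dilution of DMSO stock) for 48 hours at 37C. After MPER lysis, β-galactosidase reporter activity was read as FDG fluorescence (ex 480/em 540) after 30 minutes.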
# ATXN2 expr inh – reduces ATXN2 reporter expression in HEK-293 cells | HEK-293 ATXN2-luciferase reporter, luminescence, 24 h | Potency, µM (doses to about 57 µM), without a hit: top-dose activity change, negative = inhibition, most hits filed as inhibitors | hit rate 0.72% among 360,000 | AID 1745845; note: potency is the fitted concentration of half-maximal effect; % is set by controls: 0 for no effect and ±100 for the full control effect; nearly all actives have a fitted effect of over 55% in size
#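 qHTS (up to 57 uM final) was run with 24 h compound exposure of reporter cells at 37 °C. Each well was multiplexed: SteadyGlo luminescence measured ATXN2-luciferase expression after a fluorogenic Gly-Phe-AFC viability readout (25 uM final).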
# ATXN viability – cell viability loss in ATXN counter-screen | Potency, µM (top dose mostly 56.7 µM), actives largely listed as cytotoxic | hit rate 0.49% among 400,000 | S2 cells (HEK-293 line with an ATXN2-luciferase reporter) viability, CellTiter-Fluor protease fluorescence, 24 h; note: potency is the fitted concentration of half-maximal effect; nearly all actives have a fitted effect of over 40% in size
# DRD3 antagonist – blocks the human D3 dopamine receptor; P35462; D3R cells, DiscoveRx beta-arrestin luminescence, antagonist mode; active compounds read low; max response, negative = inhibition, %; hit rate 2.5% among 360,000; AID 652054; in the data active = max response below about -50%; inconclusive = no clear call, values can overlap the other calls; note: % is set by controls: 0 for no effect and ±100 for the full control effect
# Target sequence (P35462 whole entry, looked up): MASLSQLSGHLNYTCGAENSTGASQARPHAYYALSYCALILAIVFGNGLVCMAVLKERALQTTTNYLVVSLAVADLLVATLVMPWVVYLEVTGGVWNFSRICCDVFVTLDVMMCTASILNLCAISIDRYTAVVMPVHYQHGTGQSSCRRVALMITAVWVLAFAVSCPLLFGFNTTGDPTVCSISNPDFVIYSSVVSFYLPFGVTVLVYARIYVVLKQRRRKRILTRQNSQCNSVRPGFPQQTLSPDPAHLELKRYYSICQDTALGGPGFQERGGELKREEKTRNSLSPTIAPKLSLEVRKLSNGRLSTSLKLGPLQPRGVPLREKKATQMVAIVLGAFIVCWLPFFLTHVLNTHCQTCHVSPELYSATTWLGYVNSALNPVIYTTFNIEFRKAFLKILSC
#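 Cells expressing the human receptor were seeded at 1500 cells/well, incubated overnight at 37 degrees C in 5% CO2, then exposed to library compounds with dopamine controls for 90 minutes at 37 degrees C before luminescent detection.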
# DRD3 agonist – D3 dopamine receptor (human) agonism; P35462; D3R DiscoveRx beta-arrestin cells, luminescence, 90 min; max activation, %; hit rate 0.58% among 410,000; AID 652048; in the data active = max activation above about 30%; note: 0% is about no effect
#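 Agonist mode: compounds and dopamine controls were applied to plated cells for 90 min at 37 degrees C after an overnight attachment at 1500 cells/well. Luminescent read-out followed 30 - 60 minutes at room temperature with DiscoveRx detection reagent.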
# The depositor's hits bear a star; i = inactive; ? = inconclusive; nt = no result shown; [ ] = dose if it differs, or a comment. The list is not random: actives were taken first. Their share in the collection is about 7%. Unless noted, calls come from the whole dose curve; as a rule, active = well fitted curve in the direction sought with a large enough effect; inconclusive = small, poorly fitted or top-dose-only effect, or another doubt; inactive = no such curve, though single readings can be large; an effect the other way counts as inactive or inconclusive.
SMILES,IL-1B inflam inh,Integrin act MD,ATXN2 expr inh,ATXN viability,DRD3 antagonist,DRD3 agonist
CC12CCC(c3nnc(SCC(=O)Nc4cccc5ccccc45)nc31)C2(C)C (centres undefined),-24,-33%,-1%,i,-20,-2
Cc1ccc(-n2c(SCC(=O)N3CCOCC3)nc(O)c(Cc3ccccc3)c2=O)cc1,11,4%,10%,i,-5,3
COc1ccccc1N1CCN(C(=O)CSc2nc3ccccc3nc2Cc2ccc(C)cc2)CC1,nt,nt,nt,nt,nt,34*
CCN(C(=O)CN1C(=O)S/C(=C\C=C\c2ccccc2)C1=O)C1CCS(=O)(=O)C1 (centres undefined),-26,1%,nt,i,-26,3
CCC1CCCCN1c1nc(-c2cccc(OC)c2O)nc2ccccc12 (centres undefined),-8,-16%[7.66 µM],2%,i,28,31*
COc1ccc(Br)cc1CN1CCN(c2ncccn2)CC1,9,-30%,-22%,nt,?,-21
CCCS(=O)(=O)N1CCN(CC2CC3C=CC2C3)CC1 (centres undefined),21,13%,-4%,i,-21,-6
CCN(CC)S(=O)(=O)c1cccc(C(=O)N/N=C(\C)c2ccc(O)cc2O)c1,93,-9%,2.4µM*,nt,5,0
CCc1ccccc1OCCCN1CCCC1,16,-9%,nt,i,?,-2
CCCCCNCc1cccn1C,-5,-2%,-5%,i,?,-19
COC(=O)c1ccc(Nc2c([N+](=O)[O-])c(=O)oc3ccccc23)cc1,-78*,3%,-10%,i,1,12
COc1cc(CN2C[C@@H](CO)O[C@@H](n3cnc4c(NCc5ccc(F)cc5)ncnc43)C2)cc(OC)c1OC,-69*,nt,12%,i,14,10
OC[C@H]1O[C@@H](c2nc(-c3cccc4ccccc34)no2)[C@H](O)[C@@H]1O,-68*,nt,8%,i,-2,-5
O=C(NCCC(=O)N1CCN(Cc2c(F)cccc2Cl)CC1)c1ccc(Cl)cc1,-4,3%,-8%,i,-4,65*
CC(C)Oc1ccc(/C=C/C(=O)NCC2COc3ccccc3O2)cc1 (centres undefined),-72*,11%,-14%,?,3,-11
Cc1ccccc1CN1CCN(CCCc2ccccc2)C(CCO)C1 (centres undefined),-16,-2%,-25%,i,-78*,-23
OC(c1cc(C(F)(F)F)nc2c(C(F)(F)F)cccc12)C1CCCCN1 (centres undefined),-111*,nt,?,nt,25,14
Cc1cc(OCC(O)CN2CCCC2)cc(C)c1Cl (centres undefined),-13,-49%,-25%,i,-25,-5
CCOC(=O)c1ccc(-n2c(C)ccc2C)cc1,-14,-2%,2%,i,-6,-17
Cc1ccc(NCc2nc3ccccc3n2CCOc2ccccc2)cc1,-96*,23%,19%,?,11,4
CCCC(=O)Nc1ccc(NC(=O)c2ccccc2)nc1,-3,6%,?,i,-7,-4
CCC(C)NCCOCCOc1ccc(C)cc1Br (centres undefined),-27,-61%,-28%,i,-70*,-13
CC1CCCCN1CC(=O)c1c[nH]c2ccccc12 (centres undefined),9,4%,-14%,i,12,3
CN(C)c1ccc(/C=C(\C#N)c2ccccn2)cc1,-10,-12%,11µM*,i,-7,-9
COc1ccc(Br)c(C(=O)OCC(=O)Nc2cc(C)on2)c1,0,1%,nt,i,1,-6
CCOC(=O)c1c(NC(=O)CCS(=O)(=O)c2ccccc2)sc2c1CCN(C(C)C)C2,-80*,-49%,6%,?,10,-7
COc1ccc(NC(=O)c2oc3ccccc3c2NC(=O)COc2ccc(C(C)C)cc2)c(OC)c1,nt,nt,1%,i,nt,-6
